Measurements published in PubChem BioAssay AID1159580 (chemical genetic matrix, 2015).
Hit rate of the full screen: of about 5,500 compounds, about 2,000 (36%) were called active. Inconclusive results (about 18%) are left out. Cut-off read from the data, not from the text of the source: active = normalized growth mostly below about 0.91 (no sharp cut-off); inconclusive = no clear call, values can overlap the other calls; inactive = mostly above about 0.92. This is one part of the list.

Test: chemical genetic growth profiling, strain panel (AID 1159580);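 note: tested at 20 µM; growth read once vehicle control cultures reached saturation at 30 °C; 1 = growth at the plate median or of vehicle wells; lower values mean less growth of the strain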
Conditions: S. cerevisiae deletion strains, growth OD
[1] = locus YAL040C, strain CLN3, hits give low values
[2] = locus YCL061C, strain MRC1 (second series), hits give low values
[3] = locus YDR363W, strain ESC2, hits give low values
[4] = locus YER002W, strain NOP16, hits give low values
[5] = locus YGR078C, strain PAC10, hits give low values
[6] = locus YJR075W, strain HOC1, hits give low values
[7] = locus YMR307W, strain GAS1, hits give low values
[8] = locus YNL175C, strain NOP13, hits give low values
[9] = locus YNL197C, strain WHI3, hits give low values
[10] = locus YNL224C, strain SQS1, hits give low values
[11] = locus YOR083W, strain WHI5 (second series), hits give low values
[12] = locus YPL055C, strain LGE1, hits give low values
[13] = locus YPL241C, strain CIN2, hits give low values
[14] = locus YAL013W, strain DEP1, hits give low values

Measured: normalized growth

CC(C)(C)c1onc(OCP(=O)(O)O)c1CC(N)C(=O)O (stereo not drawn)
inactive: [1] 1 | [2] 0.997 | [3] 1.02 | [4] 0.996 | [5] 1.01 | [6] 1 | [7] 1.03 | locus YNL128W, strain TEP1, hits give low values 1.03 | [8] 0.999 | [9] 1.01 | [10] 1.01 | [11] 1.06 | [12] 1 | [13] 0.999

O=C(O)C1=CCCN(CCON=C(c2ccccc2)c2ccccc2)C1
inactive: [14] 1 | [1] 1.04 | [2] 1 | locus YDR150W, strain NUM1, hits give low values 1 | [3] 0.976 | [4] 0.97 | [5] 0.993 | [6] 1 | locus YMR263W, strain SAP30, hits give low values 1 | [8] 0.987 | [9] 0.981 | [10] 0.993 | [11] 0.987 | [12] 1 | [13] 1

COc1ccc(CCNC[C@@H](O)c2ccc(O)cc2)cc1OC
inactive: [14] 1.01 | [1] 0.995 | [2] 0.993 | [3] 1.02 | [4] 1.01 | [7] 0.944 | locus YNL153C, strain GIM3, hits give low values 0.999 | [8] 0.992 | [9] 0.981 | [10] 0.989 | [11] 0.986

CNCC(O)c1cccc(O)c1 (stereo not drawn)
inactive: [14] 0.992 | [1] 0.974 | [2] 0.988 | [3] 0.99 | [4] 1.01 | locus YGR229C, strain SMI1, hits give low values 1.01 | [7] 0.968 | [8] 1.01 | [9] 0.998 | [10] 1 | locus YNL322C, strain KRE1, hits give low values 0.976 | [11] 1.02 | [12] 0.984
